From PubChem BioAssay (NCI)
“And” between values parts separate entries of the source, which are not always exact repeats. Equal entries are not always repeated. About 79,000 compounds went through this panel and 15% of them were active in at least one assay; those are over-represented in the sample as a whole. Where a structure was tested more than once in an assay, its records may differ in their call. The source made the active and inactive calls. Rule as the data show it: active = growth inhibition above about 70%; inactive = the rest.

Assay: NCI Yeast Anticancer Drug Screen. Data for the mlh1 rad18 strain (AID 175)
Conditions: S. cerevisiae mlh1 rad18 strain growth inhibition; at 50.0 µM; stronger effect = higher value
Summary of the method: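 Read-out is yeast growth inhibition, calculated against vehicle-only controls. The compound was applied to a strain engineered with DNA damage repair alterations.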
With `O=C(c1ccc(Br)cc1)C1C(c2ccccc2)N1C1CCCCC1` (centres undefined) the growth inhibition was 91% (active).
With `Cc1cccc2cc3ccccc3c[n+]12` the growth inhibition was 91% (active).
For `Cc1ccc(P(=O)(c2ccc(C)cc2)c2ccc(C)cc2)cc1.Cc1ccc(P(=O)(c2ccc(C)cc2)c2ccc(C)cc2)cc1.[Cl][Sn]([Cl])([Cl])[Cl]`, the growth inhibition was 38% (inactive).
In the case of `c1ccc(P(CCP(c2ccccc2)c2ccccc2)CCP(c2ccccc2)c2ccccc2)cc1`, the growth inhibition is reported as 91.8% (active).
With `O=[N+]([O-])c1cc2c([N+](=O)[O-])cccc2o1` the growth inhibition was 99.5% (active).
With `O=C1CCC[N]1[Hg][N]1CCCC1=O` the growth inhibition was 92.8% (active).
With `Oc1c(Cl)c(Cl)c(Cl)c(Cl)c1Cl.[Cu+2]` the growth inhibition was 88.6% (active).
With `ClCCN(CCCl)c1ccc(C=NCCCCN=Cc2ccc(N(CCCl)CCCl)cc2)cc1` the growth inhibition was 85.8% (active).
In the case of `CC(C(=O)C1CCCCC1)[n+]1ccccc1` (centres undefined), the growth inhibition is reported as -5.85% (inactive).
For `CN(C)CC1CCCCC1=O` (centres undefined), the growth inhibition was 71.9% (active) and 18.1% (inactive) and 5.25% (inactive).
In the case of `CSc1nncc(=O)[nH]1.[Hg]`, the growth inhibition is reported as 99.2% (active).
In the case of `CNC(=O)N1CN(c2ccccc2)C2(CCN(CCCC(=O)c3ccc(F)cc3)CC2)C1=O`, the growth inhibition is reported as 68.3% (inactive).
With `O=C(OCc1ccccc1)C(C(Cl)c1ccccc1)N(Cc1ccccc1)Cc1ccccc1` (centres undefined) the growth inhibition was 86.5% (active).
For `O=C1C=C(Cl)C(=O)C=C1Cl`, the growth inhibition was 99.3% (active).
For `CC(=O)[O][Hg][c]1ccccc1N`, the growth inhibition was 91.7% (active).
In the case of `CCOP(=O)(Cc1cccc2ccccc12)OCC`, the growth inhibition is reported as -3.35% (inactive).
In the case of `Nc1c(Cl)cccc1C(=O)O`, the growth inhibition is reported as 34.9% (inactive).
For `CC(=O)O[C@H]1CC[C@H]2[C@@H]3CCC4=CC(=O)CC[C@@H]4[C@H]3CC[C@]12C`, the growth inhibition was 97.3% (active).
With `C1CC[N-]CC1.CC(=N\O)/C(C)=N/O.CC(=N\O)/C(C)=N/O.OC1[CH-]CCCC1.[Co+2]` the growth inhibition was 30.9% (inactive).
For `c1ccc(C(C(=Nc2ccc(Cc3ccc(N=C(C(c4ccccc4)c4ccccc4)N4CC4)cc3)cc2)N2CC2)c2ccccc2)cc1`, the growth inhibition was 91.7% (active).
With `CCN(Cc1ccccc1)CC(O)c1ccc(Cl)c(Cl)c1` (centres undefined) the growth inhibition was 3.6% (inactive).
In the case of `CC(=O)OC1C(O)C(C)OC(OC2C(OC(=O)C3CCC4C(C3)OC3(CC(OC(=O)/C=C/c5ccccc5)C(C)CO3)C43CO3)OC(C)C(O)C2OC(C)=O)C1O` (centres undefined), the growth inhibition is reported as 91.6% (active).
In the case of `CCCCC(CC)CNP(=S)(NCC(CC)CCCC)NCC(CC)CCCC` (centres undefined), the growth inhibition is reported as 69.1% (inactive).
For `Oc1c(-c2ccccc2)cc(-[n+]2c(-c3ccccc3)cc(-c3ccccc3)cc2-c2ccccc2)cc1-c1ccccc1`, the growth inhibition was 91.5% (active).
For `Cc1ccc([C@H]2N[C@@H]2c2ccccn2)cc1`, the growth inhibition was 19% (inactive).
In the case of `CC[CH2][Sn]([CH2]CC)([CH2]CC)[CH2]CCBr`, the growth inhibition is reported as 99.5% (active).
In the case of `O=[N+]([O-])c1cc(S(=O)(=O)F)ccc1S`, the growth inhibition is reported as 95.8% (active).
In the case of `CCCCN(CCCC)CCc1ccc(OC(=O)c2ccc(N)cc2)cc1`, the growth inhibition is reported as 84.8% (active).
With `Cc1ccc(C(=O)OC(C(=O)O)C(OC(=O)c2ccc(C)cc2)C(=O)O)cc1` (centres undefined) (tested in a mixture with another compound) the growth inhibition was 12.3% (inactive) and 92.5% (active).
With `N#C[S-].[Ce+3].c1ccc(-c2ccccn2)nc1.c1ccc(-c2ccccn2)nc1.c1ccc(-c2ccccn2)nc1` the growth inhibition was 91.4% (active).
In the case of `Nc1nc(N)c(-c2ccc(Cl)c(Cl)c2)c(CCc2ccc(CNC(=O)c3ccc(S(=O)(=O)F)cc3)cc2)n1`, the growth inhibition is reported as 76.2% (active).
In the case of `CC1C2C=CC1C(c1c3ccc(=O)c(O)c-3oc3c(O)c(O)ccc13)C2C(=O)O` (centres undefined), the growth inhibition is reported as 8.3% (inactive).
With `O=C(O)CN(CCN(CC(=O)O)CC(=O)O)CC(=O)O` the growth inhibition was 44.4% (inactive) and 24.2% (inactive) and 46.9% (inactive).
With `O=S(=O)(F)c1ccc(Cl)cc1C[P+](c1ccccc1)(c1ccccc1)c1ccccc1` the growth inhibition was 69% (inactive).
With `Oc1ccc2ccccc2c1O` the growth inhibition was 86.2% (active).
In the case of `COC1=[C]([Hg][Br])C(OC)OC1OC` (centres undefined), the growth inhibition is reported as 99.5% (active).
For `Nc1nc(CCl)cs1`, the growth inhibition was 17.8% (inactive) and -17% (inactive).
For `CCC(C)N1CN(c2ccccc2)C2(CCN(CCCC3(c4ccc(F)cc4)OCCO3)CC2)C1=O` (centres undefined), the growth inhibition was 31% (inactive).
With `COc1ccc(NP(=S)(Nc2ccc(OC)cc2)c2ccccc2)cc1` the growth inhibition was 28.9% (inactive).
